Laboratory results as given in PubChem BioAssay (NCATS).
Inconclusive results are not listed. A number with no mark means an inactive call. Activity calls are given as the source filed them. The call rests on the fitted dose curve; in most records, active means well fitted curve in the direction sought with a large enough effect; inconclusive means small, poorly fitted or top-dose-only effect, or another doubt; inactive means no such curve, though single readings can be large; an effect the other way counts as inactive or inconclusive.

The compounds below were run against Aldehyde dehydrogenase, mitochondrial (Homo sapiens) (UniProt P05091) (assay: qHTS for Inhibitors of the Aldehyde Dehydrogenase Family (ALDH2) Primary screen (AID 2061308;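 further: plate controls were vehicle for no effect and reference inhibitor for full effect; nearly all actives have a fitted effect of over 55% in size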)). Settings: ALDH2 enzyme inhibition qHTS, 1536-well; series mostly up to 56 µM; activity change, negative = inhibition: at the top concentration.

Row | Structure (SMILES) | activity change, negative = inhibition | Potency
1 | N#Cc1cccc(Nc2ncc(-c3cccc4ccccc34)o2)c1 | -6.91% | –
2 | Cc1cc(NS(=O)(=O)c2ccc(NC(=O)Cc3cccc(Cl)c3)cc2)no1 | -7.2% | –
3 | Cc1cc(C)nc(NC(=S)N2CCN(c3nc4ccccc4o3)CC2)c1 | 10.4% | –
4 | CC(=O)NC(c1cc(F)c2cccnc2c1O)C1CC1 (stereo not given) | -13.6% | –
5 | N#Cc1nc(Nc2ccc(C(F)(F)F)cc2)nc(NC2CCCC2)n1 | -11.4% | –
6 | COc1cc(F)c(S(=O)(=O)N2CCN(S(=O)(=O)c3ccc(N)cc3)CC2)c(F)c1 | 16.5% | –
7 | COC(=O)C1=CO[C@@H](O[C@@H]2O[C@H](CO)[C@@H](O)[C@H](O)[C@H]2O)[C@H]2[C@@H]1[C@H](O)[C@H](O)[C@]2(C)O | -3.76% [at 28 µM] | –
8 | Cn1cc(C[C@H](C(=O)O)N2C(=O)c3ccc(C(=O)O)cc3C2=O)c2ccccc21 | -15% | –
9 | CC(=O)NC1CCN(c2nc(-c3ccc(Br)cc3)cs2)CC1 | -6.76% | –
10 | COc1ccc(NC(=O)CN2C(=O)N/C(=C\c3cccn3-c3ccc(C(=O)NC#N)cc3)C2=O)cc1 | -14.4% | –
11 | Nc1nc(NCC2CCC(CNS(=O)(=O)c3cccc4ccccc34)CC2)nc2ccccc12 (stereo not given) | 53.2% | –
12 | Cc1cc2[nH]c3c(=O)n(Cc4ccccc4F)ncc3c2s1 | 7.57% | –
13 | CCCCN(C)C(=O)Cn1nc(-c2ccccc2C)ccc1=O | -6.45% | –
14 | CN1C2CCC1CC(OC(=O)[C@H](CO)c1ccccc1)C2 (stereo not given in full) | 5.58% | –
15 | CC(=O)Nc1ccc(S(=O)(=O)Nc2ccc(C)c(C)c2)cc1 | 5.49% | –
16 | Cc1c(C(=O)O)[nH]c2c1C(=O)CCC2 | 4.79% | –
17 | O=S(=O)(c1ccc2c(c1)OCCO2)N1CCN(S(=O)(=O)c2ccc3c(c2)OCCO3)CC1 | – | inactive
18 | CC(C)(C)OC(=O)NCCOCCOCCOc1cccc(-n2ncc3c2CCCC3NC(=O)c2ccccn2)c1 (stereo not given) | 9.18% | –
19 | CC(C)(C#CCSc1nnc(-c2cccc3ccccc23)o1)OC(=O)c1ccc(F)cc1 | -6.49% | –
20 | CC(=O)c1ccc(-c2csc(N3CCC(C(N)=O)CC3)n2)cc1 | 91.1% | –

Row | Structure (SMILES) | activity change, negative = inhibition | Potency
21 | Cc1cc(C)nc(NC(=S)N2CCN(c3cccc(C(F)(F)F)n3)CC2)c1 | -23.2% | –
22 | CC(C)(C)OC(=O)NCCCNc1ncnc2ccc(-c3ccc4c(c3)OCO4)cc12 | 13.8% | –
23 | N#Cc1ccc(-c2ccc(NC(=O)c3cccs3)cn2)cc1 | -12.8% | –
24 | CC1=C(C(=O)n2ccc3ccccc32)C(c2ccccc2Br)N=C(Nc2nc3ccccc3o2)N1 (stereo not given) | -7.43% | –
25 | CC(C)c1ccccc1-c1nc(NCc2ccc(-c3cccnc3)cc2)c2ccsc2n1 | 8% | –
26 | CC1=CC2/C=C(\C)CCC(O)C/C=C/C(=O)OC23C(=O)NC(CC(C)C)C3C1C (stereo not given) | 6.29% [at 28 µM] | –
27 | O=[S+]([O-])(Nc1ccc(-c2ccccc2)cc1)c1ccc(NCc2ccc(Cl)cc2O)cc1 | -16.4% | –
28 | CCCn1c(C)nc2c(NCCCN(CC)CC)nc(C)nc21 | -4.77% | –
29 | COc1ccccc1N1C(=O)c2ccccc2C1=O | -10.1% | –
30 | Cc1cc(C)n2ncc(C(=O)Nc3ccc(C(C)(C)C)cc3)c2n1 | 4.74% | –
31 | c1nc(N2CCCCC2)c2cc(-c3ccc4c(c3)OCO4)ccc2n1 | 12.9% | –
32 | Brc1cnc2nc(SCc3ccccn3)[nH]c2c1 | -12.8% | –
33 | CCCn1c(-c2ccc(F)cc2)nc2c(N3CCCN(Cc4ccccc4)CC3)nc(C)nc21 | 17.1% | –
34 | Oc1cccc2cc(N3CCCC3)cnc12 | -11.7% | –
35 | CCOC(=O)c1ccc(-n2cnc3cc(C(=O)N4CCCCC4)ccc32)cc1 | 58.3% | –
36 | O=C(Nc1ccc(Cl)cc1)Nc1cccc(-c2cccc(N3CCCC3)n2)c1 | 6.62% | –
37 | CC(C)O[C@@H]1O[C@H](CO)[C@@H](O)[C@H](O)[C@H]1O | -0.57% | –
38 | CC(C)(C)[C@H](NC(=O)c1ccc(N)c(Cl)c1)C(=O)N1CCC[C@H]1C(=O)N[C@H](C#N)Cc1nn[nH]n1 | -6.08% | –
39 | Cc1ccc(NC(=O)c2ccncc2NS(=O)(=O)c2ccc(C)cc2)cc1 | -0.024% | –
40 | COc1cccc(C2=Nn3c(nnc3-c3ccc(OC)cc3OC)SC2)c1 | 19.6% | –

These compounds were tested against Retinaldehyde dehydrogenase 3 (Homo sapiens) (UniProt P47895) (assay: qHTS for Inhibitors of the Aldehyde Dehydrogenase Family (ALDH1A3) Primary screen (AID 2061315;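 further: plate controls were DMSO vehicle for no effect and reference inhibitor for full effect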)). Settings: ALDH inhibition qHTS; series mostly up to 56 µM; activity change, negative = inhibition: at the top concentration.

Row | Structure (SMILES) | activity change, negative = inhibition
41 | N#Cc1cccc(Nc2ncc(-c3cccc4ccccc34)o2)c1 | -4.66%
42 | Cc1cc(NS(=O)(=O)c2ccc(NC(=O)Cc3cccc(Cl)c3)cc2)no1 | -2.09%
43 | Cc1cc(C)nc(NC(=S)N2CCN(c3nc4ccccc4o3)CC2)c1 | 18.6%
44 | CC(=O)NC(c1cc(F)c2cccnc2c1O)C1CC1 (stereo not given) | 15.1%
45 | N#Cc1nc(Nc2ccc(C(F)(F)F)cc2)nc(NC2CCCC2)n1 | -15.8%
46 | COc1cc(F)c(S(=O)(=O)N2CCN(S(=O)(=O)c3ccc(N)cc3)CC2)c(F)c1 | 2.59%
47 | COC(=O)C1=CO[C@@H](O[C@@H]2O[C@H](CO)[C@@H](O)[C@H](O)[C@H]2O)[C@H]2[C@@H]1[C@H](O)[C@H](O)[C@]2(C)O | -22.2% [at 28 µM]
48 | Cn1cc(C[C@H](C(=O)O)N2C(=O)c3ccc(C(=O)O)cc3C2=O)c2ccccc21 | -12%
49 | CC(=O)NC1CCN(c2nc(-c3ccc(Br)cc3)cs2)CC1 | 6.85%
50 | COc1ccc(NC(=O)CN2C(=O)N/C(=C\c3cccn3-c3ccc(C(=O)NC#N)cc3)C2=O)cc1 | 38.5%
51 | Nc1nc(NCC2CCC(CNS(=O)(=O)c3cccc4ccccc34)CC2)nc2ccccc12 (stereo not given) | 50.4%
52 | Cc1cc2[nH]c3c(=O)n(Cc4ccccc4F)ncc3c2s1 | 1.53%
53 | CCCCN(C)C(=O)Cn1nc(-c2ccccc2C)ccc1=O | 9.87%
54 | CN1C2CCC1CC(OC(=O)[C@H](CO)c1ccccc1)C2 (stereo not given in full) | 0.907%
55 | CC(=O)Nc1ccc(S(=O)(=O)Nc2ccc(C)c(C)c2)cc1 | 5.82%
56 | Cc1c(C(=O)O)[nH]c2c1C(=O)CCC2 | -15.3%
57 | O=S(=O)(c1ccc2c(c1)OCCO2)N1CCN(S(=O)(=O)c2ccc3c(c2)OCCO3)CC1 | -6.18%
58 | CC(C)(C)OC(=O)NCCOCCOCCOc1cccc(-n2ncc3c2CCCC3NC(=O)c2ccccn2)c1 (stereo not given) | -5.59%
59 | CC(C)(C#CCSc1nnc(-c2cccc3ccccc23)o1)OC(=O)c1ccc(F)cc1 | 8.22%
60 | CC(=O)c1ccc(-c2csc(N3CCC(C(N)=O)CC3)n2)cc1 | -26.9%

Row | Structure (SMILES) | activity change, negative = inhibition
61 | Cc1cc(C)nc(NC(=S)N2CCN(c3cccc(C(F)(F)F)n3)CC2)c1 | 19.3%
62 | CC(C)(C)OC(=O)NCCCNc1ncnc2ccc(-c3ccc4c(c3)OCO4)cc12 | 6.22%
63 | N#Cc1ccc(-c2ccc(NC(=O)c3cccs3)cn2)cc1 | 12.8%
64 | CC1=C(C(=O)n2ccc3ccccc32)C(c2ccccc2Br)N=C(Nc2nc3ccccc3o2)N1 (stereo not given) | 18.5%
65 | CC(C)c1ccccc1-c1nc(NCc2ccc(-c3cccnc3)cc2)c2ccsc2n1 | 9.89%
66 | CC1=CC2/C=C(\C)CCC(O)C/C=C/C(=O)OC23C(=O)NC(CC(C)C)C3C1C (stereo not given) | 17.6% [at 28 µM]
67 | O=[S+]([O-])(Nc1ccc(-c2ccccc2)cc1)c1ccc(NCc2ccc(Cl)cc2O)cc1 | 0.768%
68 | CCCn1c(C)nc2c(NCCCN(CC)CC)nc(C)nc21 | 1.13%
69 | COc1ccccc1N1C(=O)c2ccccc2C1=O | 5.67%
70 | Cc1cc(C)n2ncc(C(=O)Nc3ccc(C(C)(C)C)cc3)c2n1 | 12.1%
71 | c1nc(N2CCCCC2)c2cc(-c3ccc4c(c3)OCO4)ccc2n1 | 5.12%
72 | Brc1cnc2nc(SCc3ccccn3)[nH]c2c1 | 1.1%
73 | CCCn1c(-c2ccc(F)cc2)nc2c(N3CCCN(Cc4ccccc4)CC3)nc(C)nc21 | -8.45%
74 | Oc1cccc2cc(N3CCCC3)cnc12 | -16%
75 | CCOC(=O)c1ccc(-n2cnc3cc(C(=O)N4CCCCC4)ccc32)cc1 | -16.1%
76 | O=C(Nc1ccc(Cl)cc1)Nc1cccc(-c2cccc(N3CCCC3)n2)c1 | 0.0016%
77 | CC(C)O[C@@H]1O[C@H](CO)[C@@H](O)[C@H](O)[C@H]1O | -8.45%
78 | CC(C)(C)[C@H](NC(=O)c1ccc(N)c(Cl)c1)C(=O)N1CCC[C@H]1C(=O)N[C@H](C#N)Cc1nn[nH]n1 | 18%
79 | Cc1ccc(NC(=O)c2ccncc2NS(=O)(=O)c2ccc(C)cc2)cc1 | 14.7%
80 | COc1cccc(C2=Nn3c(nnc3-c3ccc(OC)cc3OC)SC2)c1 | -0.0996%
